From PubChem BioAssay
A selection: hits, their analogues and other compounds. The true share with any hit is near 19%.
SARS PLpro yeast – inhibitors of SARS-CoV papain-like protease in yeast; actives 0.19% (n = 330,000); S. cerevisiae expressing SARS-CoV PLpro, growth rescue; Potency, µM (highest dose often 32.9 µM), for the others: at the highest dose activity, positive = growth rescue, usual class: activators; AID 485353; calls by dose curve; also: potency is read from the fitted curve at half-maximal effect; 0% is about no effect; nearly all actives have a fitted effect of over 55% in size
Pf growth 48h – P. falciparum growth inhibition at 48 hours (one generation) | P. falciparum luciferase growth in erythrocytes, 48 h | Potency, µM (titrated, usually from 28.7 µM), for the others: at the top dose activity change, negative = inhibition, actives largely listed as inhibitors | actives 5.9% (n = 310,000) | AID 504832; also: potency is read from the fitted curve at half-maximal effect; % is scaled to controls: 0 for no effect and ±100 for the full control effect
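Compounds are pin-transferred into medium, infected erythrocytes (2% hematocrit, 0.1% parasitemia final) are added, and plates sit one parasite generation at 37 C in 5% CO2. Detection reagent is then added and luminescence measured.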
Shiga toxin inh – Shiga toxin inhibition; actives 9.2% (n = 290,000); inhibition, % at 38.7 µM; Vero cells, Shiga toxin protein synthesis inhibition reporter; in the data active = inhibition mostly above about 28%, no sharp cut-off; inactive = mostly below about 43%; also: 0% is about no effect
Pf growth 96h – P. falciparum growth inhibition at 96 hour, primary screen for plastid delayed-death inhibitors; P. falciparum luciferase reporter growth, 96 h; Potency, µM (top dose mostly 28.7 µM), for inactives: top-dose activity change, negative = inhibition, most hits filed as inhibitors; actives 6.9% (n = 320,000); also: potency is read from the fitted curve at half-maximal effect; % is scaled to controls: 0 for no effect and ±100 for the full control effect
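Cell-based qHTS: luciferase-tagged P. falciparum in erythrocytes (2% hematocrit, 0.05% parasitemia final) incubated with compounds for 96 hours, 37 C, 5% CO2; luciferase detection reagent then added and luminescence measured.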
Cycloheximide cs – counter-screen hit for Shiga toxin inhibitors, cycloheximide | max response, % | actives 12% (n = 300,000) | cell reporter, cycloheximide protein synthesis inhibition counterscreen; in the data active = max response mostly above about 13%, no sharp cut-off; inactive = mostly below about 14%; also: read at 38.3 µM for the half of the compounds with a filed dose; 0% is about no effect
AMA1-RON2 inh – inhibitors of Plasmodium falciparum AMA1-RON2 interaction | AlphaScreen AMA1-biotinylated RON2 peptide binding | actives 0.2% (n = 360,000) | Potency, µM (top dose mostly 58.2 µM), for the others: at the highest dose activity change, negative = inhibition, most hits filed as inhibitors;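 also: potency is read from the fitted curve at half-maximal effect; 0% = vehicle wells and -100% = peptide control; nearly all actives have a fitted effect of over 45% in size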
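AMA1 (3D7) with his tag at 25 nM final met compounds first, then biotinylated RON2 peptide at 25 nM; detection used donor plus acceptor beads, 10 µg/mL apiece, read by AlphaScreen after 30 min at room temperature.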
An asterisk follows results filed as active; ? = inconclusive; nt = no result given; + = active, no number; [ ] = another dose, or the depositor's remark. Unless noted, calls follow the shape of the dose curve; as a rule, active = well fitted curve in the direction sought with a large enough effect; inconclusive = small, poorly fitted or top-dose-only effect, or another doubt; inactive = no such curve, though single readings can be large; an effect the other way counts as inactive or inconclusive.

SMILES	SARS PLpro yeast	Pf growth 48h	Shiga toxin inh	Pf growth 96h	Cycloheximide cs	AMA1-RON2 inh
Cc1n[nH]c(=S)n1/N=C/c1cccc(OCc2ccccc2)c1	0%	2.6µM*	58*	31%	15	69%
CCc1cc2c(=O)c(-c3nc4ccccc4n3C)coc2c(CN2CCCCC2C)c1O (stereo not drawn)	-1%	?	-9	?	-1	-30%
O=C(c1ccc(CNS(=O)(=O)c2ccc(F)cc2)cc1)N1CCCCCC1	nt	nt	nt	nt	nt	-6%
Nc1nonc1-n1nnc(C(=O)N/N=C/c2ccc(OCc3cccc(Cl)c3)cc2)c1CN1CCCCC1	-2%	1%	33	11%	27*	15%
COc1ccccc1-c1nn(-c2ccccc2)cc1C(=O)N1CCc2ccccc2C1	0%	?	nt	3.7µM*	nt	-8%
COc1ccc(CCNC(=O)COC(=O)C2CC2)cc1OC	2%	nt	nt	nt	nt	-20%
COc1ccc2nc(NC(=O)CSc3nnc(C)s3)sc2c1	-2%	57%	30	22%	12*	-4%
CC1CCc2nc(NC(=O)C3CCCO3)sc2C1 (stereo not drawn)	-2%	113%	55*	5%	24*	3%
CCCCOC(=O)Nc1cccc(C(=O)OCC)c1	3%	97%	83*	216%	21*	3%
O=C(N/N=C/c1ccccc1OCc1ccccc1)c1cccnc1	-23%	3%	8	44%	13*	7%
Cc1ccc2cc(CCNC(=O)c3ccco3)c(=O)[nH]c2c1C	-3%	72%	+	-26%	61*	0%
O=C(Nc1ccccc1)N1CC=C(c2ccccc2)CC1	-3%	170%	80*	nt	36*	nt
CCN=C(NCC)SC1CC(=O)N(c2ccc(F)cc2)C1=O (stereo not drawn)	-1%	2%	-9	73%	-6	9%
CC(=O)C(C)Oc1ccc(Cc2ncc(C(F)(F)F)cc2Cl)cc1 (stereo not drawn)	-1%	?	11	?	-1	22%
O=C(Nc1ccc2c(c1)OCCO2)c1ccc(Cl)c(S(=O)(=O)N2CCOCC2)c1	-1%	2.6µM*	66*	4%[5.75 µM]	42*	2%
O=C(Nc1ccc(-c2ccc(N3CCCCC3)nn2)cc1)c1ccco1	-7%	?	nt	?	nt	0%
CC(=O)c1cccc(OCc2cc(C(=O)NCc3nc(C)c(C)s3)no2)c1	-3%	-27%	83*	-2%	40*	17%
CC(=O)NNC(=S)NC(=O)c1ccc(C)cc1	1%	11%	5	?	-2	102%
O=C(N/N=C1\CCCc2ccccc21)C(O)c1ccccc1 (stereo not drawn)	-2%	-19%	-6	10%	5	11%
N#Cc1ccccc1S(=O)(=O)c1ccccc1C(=O)Nc1ccccc1	-5%	2%	-2	12%	-1	0%
O=C(Nc1cccc(O)c1)c1cc(S(=O)(=O)N2CCCC2)ccc1Cl	1%	nt	-12	20%	-5	13%
O=C(NCCCN1CCOCC1)c1cc(-c2cccs2)on1	11%	39%	160*	nt	42*	0%
O=C(N/N=C1\CCCc2oc(C(=O)O)cc21)c1ccccc1	4%	32%	74*	-15%	44*	125%
Cc1ccc(/C=N\NC(=O)c2cncc(Br)c2)o1	1%	29%	14	15%	-2	42%
CCOC(=O)C1CCN(C(=O)C2CCN(c3nnc(-n4cccc4)s3)CC2)CC1	-4%	?	-4	-28%	13	1%
SMILES	SARS PLpro yeast	Pf growth 48h	Shiga toxin inh	Pf growth 96h	Cycloheximide cs	AMA1-RON2 inh
Cc1ccc([N+](=O)[O-])cc1N/C=C1\CCCCC1=O	-1%	280%	93*	-1%	58*	-7%
C=CCc1cc2c(oc(=O)c3ccccc32)c(C)c1O	-2%	-13%	13	15µM*	1	2%
Cc1ccc(C(=O)CSc2nnc3ccccn23)c(C)c1	0%	92%	35	113%	27*	-2%
CCOC(=O)N1CCN(CC(=O)NC(=O)Nc2ccc3c(c2)OCCO3)CC1	3%	-2%	nt	55%	nt	15%
CCCCN1CCCCC1(C)C(=O)NCc1ccc2c(c1)OCO2 (stereo not drawn)	nt	nt	nt	nt	nt	-12%
COc1cccc(/C=C/c2nc(C#N)c(NCC(C)C)o2)c1	-4%	-22%	85*	42%	29*	0%
COC(CNC(=O)CCc1c(C)nc2c(c(C)nn2-c2ccc(C)cc2)c1C)OC	1%	2.6µM*	-7	13%	-2	-8%
COc1ccc(OC)c(/C=C/C(=O)N2CCN(S(=O)(=O)c3cc(C)ccc3C)CC2)c1	5%	?	nt	?	nt	16%
Cc1cccc(NC(=S)NC(=O)c2ccc(-c3ccccc3)cc2)n1	-6%	50%	37*	?	26*	86%
CC(C)C(O)(C#CCN1CCCCCC1)c1ccccc1 (stereo not drawn)	-2%	?	-6	-1%	14*	0%
O=C(Nc1ccccc1Cl)Oc1ccc(-c2ccccc2)cc1	-3%	34%	36	0%	18*	-7%
O=C(CC(=O)Nc1nc(C23CC4CC(CC(C4)C2)C3)cs1)NCCO	-3%	13µM*	13	9.3µM*	1	-10%
Cc1ccc(NC(=O)C(=O)NCCc2c[nH]c3ccccc23)cc1C	1%	46%	-6	79%[1.15 µM]	2	-10%
C=CCC1NS(=O)(=O)OC(CCc2ccccc2)C1O (stereo not drawn)	10%	47%	-10	10%	-3	1%
COc1ccc(S(=O)(=O)NC(=O)C2(C)CCN2C(=O)Cc2ccccc2Cl)cc1 (stereo not drawn)	nt	nt	nt	nt	nt	9%
Fc1ccc(NC(=S)Nc2cc(-c3ccccc3)[nH]n2)cc1Cl	-3%	10µM*	29	25%	12	16%
CCOc1ccccc1N1CC(C(=O)Nc2cc(S(=O)(=O)N3CCOCC3)ccc2OC(C)C)CC1=O (stereo not drawn)	nt	nt	nt	nt	nt	-11%
O=C(Nc1ncccc1O)c1ccc(Cl)c(S(=O)(=O)N2CCCC2)c1	nt	nt	nt	nt	nt	67%
Cc1cccc2[nH]c(SCC(=O)N3CCOCC3)nc12	3%	15%	109*	?	21	18%
CCn1c(C)nc2cc(C(=O)N/N=C(\C)c3ccccc3O)ccc21	-4%	21%	85*	-6%	31*	109%
CCOC(=O)Cc1csc(NC(=O)c2cnc3scc(C)n3c2=O)n1	nt	nt	nt	nt	nt	5%
COC(=O)c1ccccc1C(=O)c1ccc2c(c1)NC(=O)CO2	0%	4%	25	26%	-1	7%
CCOc1ccc(NC(=O)CCn2c(=O)[nH]c3ccsc3c2=O)cc1	-4%	nt	-8	7.4µM*	-5	-7%
Nc1nc2ccc(Cl)cc2cc1C(=O)NCCc1c[nH]c2ccccc12	nt	nt	nt	nt	nt	-7%
